Source: PubChem BioAssay (NCI)
The panel holds about 79,000 compounds, 15% with a hit somewhere; the sample as a whole holds those more often. Calls of active or inactive are those of the source. Rule as the data show it: active = growth inhibition above about 70%; inactive = the rest.

Key:
[1] = NCI Yeast Anticancer Drug Screen. Data for the rad52 strain (AID 147);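 also: 0% = growth of vehicle-treated control cultures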; conditions: S. cerevisiae rad52 mutant growth inhibition, active compounds read high
In short: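 Growth of repair-deficient yeast cells was compared between compound-treated and vehicle-treated cultures to give percent inhibition.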

[2] = NCI Yeast Anticancer Drug Screen. Data for the wt1 strain (AID 149);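 also: 0% = growth of vehicle-treated wt1 cultures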; conditions: S. cerevisiae wt1 strain (SPY 50644) growth inhibition, active compounds read high
In short: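 Yeast wt1 strain exposed to compounds; growth inhibition measured relative to vehicle-treated controls.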

[3] = NCI Yeast Anticancer Drug Screen. Data for the rad50EPP+ strain (AID 151);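 also: 0% = growth of vehicle-treated control cultures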; conditions: S. cerevisiae rad50 mutant strain, active compounds read high
In short: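 Measured: growth inhibition of rad50EPP+ yeast. Reference: vehicle-treated controls. Screen uses strains with defined genetic alterations in DNA damage repair or cell cycle control.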

[4] = NCI Yeast Anticancer Drug Screen. Data for the mgt1 strain (AID 153); conditions: S. cerevisiae mgt1 mutant growth inhibition, active compounds read high
In short: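 Compounds were applied to mgt1 mutant yeast, and growth was then compared against vehicle-treated control cultures to give percent inhibition.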

[5] = NCI Yeast Anticancer Drug Screen. Data for the rad50 strain (AID 155);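 also: 0% = growth of vehicle-only cultures of the same strain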; conditions: S. cerevisiae rad50 strain growth inhibition, active compounds read high
In short: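 Yeast carrying a defined DNA repair defect were exposed to test compounds, and growth was compared with vehicle-treated controls to give percent inhibition.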

[6] = NCI Yeast Anticancer Drug Screen. Data for the mec2-1 strain (AID 157); conditions: S. cerevisiae mec2-1 strain, active compounds read high
In short: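 Compounds were applied to mec2-1 yeast cells. Their growth was then compared with that of vehicle-treated cultures to give growth inhibition.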

[7] = NCI Yeast Anticancer Drug Screen. Data for the rad14 strain (AID 159);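 also: 0% = growth of vehicle-treated control cultures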; conditions: S. cerevisiae rad14 strain growth inhibition, active compounds read high
In short: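 Yeast cells carrying a defined DNA-repair defect were exposed to compounds, and growth inhibition was calculated relative to vehicle-treated control cultures.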

[8] = NCI Yeast Anticancer Drug Screen. Data for the sgs1 mgt1 strain (AID 161);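 also: 0% = growth of cultures given vehicle only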; conditions: S. cerevisiae sgs1 mgt1 strain, active compounds read high
In short: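 This yeast growth screen uses a strain with defined DNA-repair lesions; compound-treated growth is compared with vehicle-treated growth.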

[9] = NCI Yeast Anticancer Drug Screen. Data for the CLN2oe strain (AID 163);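 also: 0% = growth of vehicle-only control cultures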; conditions: S. cerevisiae CLN2oe strain, active compounds read high
In short: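 Cells of an engineered yeast line with disturbed cell-cycle regulation are treated with compound. Inhibition of growth is then calculated relative to the vehicle-treated reference.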

[10] = NCI Yeast Anticancer Drug Screen. Data for the cln2 rad14 strain (AID 165);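 also: 0% = growth equal to vehicle treated cultures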; conditions: S. cerevisiae cln2 rad14 strain, active compounds read high
In short: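 Strain: cln2 rad14 yeast, altered in cell cycle control and DNA damage repair. Read-out: growth inhibition vs vehicle.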

[11] = NCI Yeast Anticancer Drug Screen. Data for the bub3 strain (AID 167); conditions: S. cerevisiae bub3 mutant strain, active compounds read high
In short: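 Compounds were applied to a genetically altered yeast strain carrying a cell-cycle control defect. Growth inhibition was scored against vehicle-treated controls.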

[12] = NCI Yeast Anticancer Drug Screen. Data for the wt2 strain (AID 169);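 also: 0% = growth of vehicle-treated yeast cultures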; conditions: S. cerevisiae wt2 strain growth inhibition, active compounds read high
In short: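 Growth of compound-treated yeast is measured and expressed as inhibition relative to vehicle-only controls.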

[13] = NCI Yeast Anticancer Drug Screen. Data for the mlh1 strain (AID 171);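 also: 0% = growth of vehicle-treated control cultures of the same strain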; conditions: S. cerevisiae mlh1 strain growth inhibition, active compounds read high
In short: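 Test agents were incubated with yeast bearing a defined DNA damage repair or cell cycle control alteration; values are growth inhibition normalised to vehicle-treated cultures.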

[14] = NCI Yeast Anticancer Drug Screen. Data for the mlh1 rad18 strain (AID 175); conditions: S. cerevisiae mlh1 rad18 strain growth inhibition, active compounds read high
In short: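 A repair-deficient yeast strain is exposed to test compound, and growth is scored relative to vehicle-treated controls.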

[15] = NCI Yeast Anticancer Drug Screen. Data for the rad18 strain (AID 177); conditions: S. cerevisiae rad18 mutant growth inhibition, active compounds read high
In short: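 DNA-repair-defective yeast; compound treatment; growth inhibition scored against vehicle.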

[16] = at 5.0 µM (retest, dose inferred, filed as 0.5)
[17] = at 50.0 µM (retest, dose inferred, filed as 5.0)

Measured: growth inhibition

CC(=O)CC(c1ccccc1)c1c(O)c2ccccc2oc1=O (stereo not drawn)
active: [1]; at 100.0 µM 75% | [4]; at 100.0 µM 83% | [5]; [16] 70% | [5]; [17] 95% | [5]; at 100.0 µM 76% | [6]; [17] 97% | [8]; [17] 89% | [9]; at 100.0 µM 70% | [10]; [17] 90% | [11]; [17] 86% | [11]; at 100.0 µM 79% | [12]; at 100.0 µM 77% | [13]; at 100.0 µM 85% | [14]; [17] 99% | [15]; at 100.0 µM 78%
inactive: [1]; at 1.2 µM 5% | [1]; at 3.7 µM -1% | [1]; at 11.0 µM -4% | [1]; at 33.0 µM 16% | [2]; at 1.2 µM -10% | [2]; at 3.7 µM -10% | [2]; at 11.0 µM -12% | [2]; at 33.0 µM 10% | [2]; at 100.0 µM 64% | [3]; at 1.2 µM 15% | [3]; at 3.7 µM 4% | [3]; at 11.0 µM -3% | [3]; at 33.0 µM -4% | [3]; at 100.0 µM -16% | [4]; at 1.2 µM 13% | [4]; at 3.7 µM 4% | [4]; at 11.0 µM 14% | [4]; at 33.0 µM 44% | [5]; at 1.2 µM 6% | [5]; at 3.7 µM 5% | [5]; at 11.0 µM 6% | [5]; at 33.0 µM 20% | [5]; at 50.0 µM 46.8% | [6]; at 1.2 µM -9% | [6]; at 3.7 µM -9% | [6]; [16] 61% | [6]; at 11.0 µM -4% | [6]; at 33.0 µM 12% | [6]; at 50.0 µM 31.5% | [6]; at 100.0 µM 67% | [7]; at 1.2 µM -4% | [7]; at 3.7 µM 0% | [7]; at 11.0 µM -8% | [7]; at 33.0 µM 19% | [7]; at 100.0 µM 68% | [8]; [16] -1% | [8]; at 50.0 µM 55.4% | [9]; at 1.2 µM 17% | [9]; at 3.7 µM 22% | [9]; at 11.0 µM 6% | [9]; at 33.0 µM 39% | [10]; [16] 22% | [10]; at 50.0 µM 54.6% | [11]; at 1.2 µM 11% | [11]; at 3.7 µM 13% | [11]; [16] 29% | [11]; at 11.0 µM 14% | [11]; at 33.0 µM 45% | [11]; at 50.0 µM 62.1% | [12]; at 1.2 µM -20% | [12]; at 3.7 µM -9% | [12]; at 11.0 µM -13% | [12]; at 33.0 µM 11% | [13]; at 1.2 µM -15% | [13]; at 3.7 µM -3% | [13]; at 11.0 µM 3% | [13]; at 33.0 µM 43% | [14]; [16] 32% | [14]; at 50.0 µM 44.5% | [15]; at 1.2 µM -12% | [15]; at 3.7 µM 1% | [15]; at 11.0 µM 11% | [15]; at 33.0 µM 27%
